Hits are enriched below; roughly 4.8% of the tested compounds scored in any of these assays.
hcDAF12 agonist: activates DAF-12 receptor from parasite H. contortus; activation, % at 6.8 µM; HEK293 hcDAF-12 lit1-tk-luc reporter, luminescence; 0% DMSO, 100% Δ7-dafachronic acid; AID 652067; 370,000 tested, 1.4% active;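 active means activation above the mean of all tested compounds plus 3 SD, cut at about 5.5% in these data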;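 further: 100% = response to 3 µM Δ7-dafachronic acid high control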
DAX1 inh-1: inhibitors of human orphan nuclear receptor DAX1 (NR0B1) | HEK293 Gal4-DAX1 luciferase reporter, luminescence | inhibition, % at 6.75 µM | 340,000 tested, 0.99% active;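 active means inhibition above the mean over all tested compounds plus 3 SD, cut at about 4.2% in these data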;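 further: 0% = DAX1-transfected cells with DMSO and 100% = empty-vector control cells with DMSO; inhibition shows as a rise in luminescence from relieved DAX1 repression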
hgDAF-12 ag: hgDAF-12 agonism, primary luciferase screen | HEK293 GAL4-hgDAF12 UAS-luciferase reporter, agonist luminescence; normalized to butyrate control | activation, % at 6.8 µM | 370,000 tested, 1.8% active | AID 687014;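 active means activation above a cutoff set at the mean of all screened compounds plus 3 SD, cut at about 10% in these data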;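 further: 0% = DMSO wells and 100% = sodium butyrate wells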
DAX1 inh-2: inhibitors of DAX1 repression of SF-1 activated StAR promoter; HEK293T StAR-luciferase reporter, SF-1/DAX-1 repression relief; inhibition, % at 6.8 µM; 370,000 tested, 1.1% active;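 active means inhibition above the mean over all tested compounds plus 3 SD, cut at about 3.6% in these data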;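 further: 0% = DAX-1 cells with DMSO and 100% = cells lacking DAX-1 with DMSO; higher inhibition means more luminescence from relief of DAX-1 repression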
NR1D1 modulator: modulates human Rev-erb alpha binding to DNA; activity, % at 10 µM; P20393; Rev-erbα–FITC-DNA binding, fluorescence polarization, 90 min; 370,000 tested, 0.79% active;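 active means activity above about 14%, limit read from the data; passing the limit was not always enough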;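 further: 0% = DMSO wells with 35 nM protein and 100% = DMSO wells with 750 nM protein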
Target sequence (P20393 whole entry, looked up): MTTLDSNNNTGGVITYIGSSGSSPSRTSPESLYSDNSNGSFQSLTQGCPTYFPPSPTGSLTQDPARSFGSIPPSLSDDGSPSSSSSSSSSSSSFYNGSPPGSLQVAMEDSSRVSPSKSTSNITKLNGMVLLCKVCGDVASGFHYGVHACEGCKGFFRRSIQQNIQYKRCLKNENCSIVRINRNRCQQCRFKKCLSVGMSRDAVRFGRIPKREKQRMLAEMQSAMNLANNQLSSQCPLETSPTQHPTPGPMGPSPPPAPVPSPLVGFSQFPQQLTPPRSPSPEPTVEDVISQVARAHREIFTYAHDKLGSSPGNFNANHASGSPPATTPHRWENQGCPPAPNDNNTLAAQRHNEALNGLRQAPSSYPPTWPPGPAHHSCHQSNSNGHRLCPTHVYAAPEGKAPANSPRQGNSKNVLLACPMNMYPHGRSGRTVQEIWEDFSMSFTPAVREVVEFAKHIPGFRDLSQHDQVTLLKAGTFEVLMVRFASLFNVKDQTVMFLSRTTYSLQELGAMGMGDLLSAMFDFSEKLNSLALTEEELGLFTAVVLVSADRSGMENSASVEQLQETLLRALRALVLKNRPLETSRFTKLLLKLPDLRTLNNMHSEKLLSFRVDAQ
ssDAF-12 act: activators of S. stercoralis DAF-12 nuclear receptor | HEK293 ssDAF-12/GRIP1 lit1-tk-luc reporter, luminescence; % of 3 µM dafachronic acid response | activation, % at 6.8 µM | 370,000 tested, 1% active | AID 652126;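 active means activation above the mean over all tested compounds plus 3 SD, cut at about 0.9% in these data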;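 further: 0% = DMSO-only wells and 100% = 3 µM delta7-dafachronic acid wells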
hgDAF12 conf: hgDAF-12 agonism, confirmation assay | shares compounds with hgDAF-12 ag | HEK293 GAL4-hgDAF12 luciferase reporter, agonist mode; percent of butyrate response | activation, % at 6.8 µM | 3,300 tested, 80% active;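 active means mean activation over triplicate wells above the hit cutoff derived from the earlier primary screen, cut at about 11% in these data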;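 further: 0% = DMSO low control and 100% = 2 mM sodium butyrate high control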
LXRb DAF12 ctr: counter-screen for DAF-12 agonists: agonists of human LXR-beta | AID 743051 | HEK293 Gal4-LXR luciferase reporter, 24 h | activation, % at 6.8 µM | shares compounds with hgDAF-12 ag | 3,300 tested, under 10 active;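 active means mean activation of the triplicate above a set limit carried over from the primary screen, none filed active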
An asterisk follows results filed as active.

For O=C(O)c1ccc(S(=O)(=O)c2ccc3c(c2)C(=O)N(NC(=O)c2ccncc2)C3=O)cc1 the results were hcDAF12 agonist 1, DAX1 inh-1 -2, hgDAF-12 ag 1, DAX1 inh-2 1, NR1D1 modulator -1 and ssDAF-12 act -1.
For CCN(CC)C(=O)CSc1nnc(-c2ccccc2)o1 the results were hcDAF12 agonist 2, DAX1 inh-1 1, hgDAF-12 ag 18*, DAX1 inh-2 2, NR1D1 modulator 0, ssDAF-12 act -1, hgDAF12 conf 12* and LXRb DAF12 ctr 0.
For CCN(/C=N/c1sc2c(c1C#N)CCCCC2)CC the results were hcDAF12 agonist 6.1*, DAX1 inh-1 3, hgDAF-12 ag 14*, DAX1 inh-2 3, NR1D1 modulator 1, ssDAF-12 act -1, hgDAF12 conf 13* and LXRb DAF12 ctr 1.
O=C(C(=O)N1CCN(S(=O)(=O)c2ccccc2)CC1)c1cccc(C(F)(F)F)c1 was read as hcDAF12 agonist -2, hgDAF-12 ag 1, DAX1 inh-2 0, NR1D1 modulator -5 and ssDAF-12 act -2.
COc1cc(Cn2cc([C@]34C[C@H]5C(=O)N(C)CC(=O)N5[C@H]3N(S(=O)(=O)c3ccccc3)c3ccccc34)c3ccccc32)cc(OC)c1 was read as hcDAF12 agonist 2, hgDAF-12 ag 8, NR1D1 modulator 4 and ssDAF-12 act -1.
`CCN(CC)c1ccc(/C=N/NC(=O)c2ccoc2C)cc1` gave hcDAF12 agonist 5, DAX1 inh-1 1, hgDAF-12 ag 17*, DAX1 inh-2 2, NR1D1 modulator 2, ssDAF-12 act 0, hgDAF12 conf 19* and LXRb DAF12 ctr 1.
For O=C(Cc1ccccc1)N/N=C/c1ccc2c(c1)OCO2 the results were hcDAF12 agonist 4, hgDAF-12 ag 16*, DAX1 inh-2 1, NR1D1 modulator 1, ssDAF-12 act -1, hgDAF12 conf 12* and LXRb DAF12 ctr 0.
Screening O=C(Nc1ccc(NC(=O)C2CCCCC2)cn1)c1ccco1 returned hcDAF12 agonist 6.4*, DAX1 inh-1 -1, hgDAF-12 ag 16*, DAX1 inh-2 4.3*, NR1D1 modulator 8, ssDAF-12 act 0, hgDAF12 conf 11* and LXRb DAF12 ctr 1.
`C(=N\N=C\c1cccs1)/c1cccs1` gave hcDAF12 agonist 5, DAX1 inh-1 2, hgDAF-12 ag 14*, DAX1 inh-2 3.9*, NR1D1 modulator 5, ssDAF-12 act -1, hgDAF12 conf 15* and LXRb DAF12 ctr 1.
Cc1nc(NC(=O)c2ccccc2)sc1C was read as hcDAF12 agonist 3, DAX1 inh-1 3, hgDAF-12 ag 14*, DAX1 inh-2 2, NR1D1 modulator -1, ssDAF-12 act 1.0*, hgDAF12 conf 16* and LXRb DAF12 ctr 1.
COc1ccc(NC(=O)c2ccccc2NC(=O)C2CCCCC2C(=O)O)cc1 (stereo not drawn) was read as hcDAF12 agonist 5, DAX1 inh-1 3, hgDAF-12 ag 14*, DAX1 inh-2 2, NR1D1 modulator -3, ssDAF-12 act 0, hgDAF12 conf 3 and LXRb DAF12 ctr 0.
Cc1ccc(C(=O)Nc2sc3c(c2C(=O)NCc2ccco2)CCCC3)cc1 was read as hcDAF12 agonist 3, DAX1 inh-1 1, hgDAF-12 ag 6, DAX1 inh-2 0, NR1D1 modulator 1 and ssDAF-12 act 0.
`CCCN1CCCCC(NC(=O)c2ccc(F)c(F)c2)C1=O` (stereo not drawn) gave hcDAF12 agonist 1, hgDAF-12 ag 0, DAX1 inh-2 0, NR1D1 modulator -3 and ssDAF-12 act -1.
COc1cc(/C=C2\SC(=Nc3ccccc3OC)NC2=O)ccc1O was read as hcDAF12 agonist -2, DAX1 inh-1 0, hgDAF-12 ag 0, DAX1 inh-2 -1, NR1D1 modulator 9 and ssDAF-12 act -2.
